Many of the other results were omitted from the sample, so hits are more common in it than they were.
RE007 growth inh – less growth of the S. pombe RE007 Vpr strain; 360,000 tested, 0.21% active; Potency, µM (doses to about 92.2 µM), actives largely listed as inhibitors; S. pombe RE007 Vpr strain, BacTiter-Glo ATP luminescence, 24 h; AID 651644; active = well fitted falling curve with a large enough effect; inconclusive = small, poorly fitted or top-dose-only effect; inactive = no such curve, though single readings can be large or run the other way; also: nearly all actives have a fitted effect of over 50% in size
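Fission yeast strain RE007, carrying one chromosomally integrated HIV-1 vpr copy, was seeded at OD 0.01 in PMG+AL medium with 23 nL pinned compound. After 24 h at 30 °C and 99% humidity, viability was read by BacTiter-Glo luminescence.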
Giardia FBPA inh – blocks Giardia fructose-bisphosphate aldolase activity. A8B2U2. purified Giardia FBPA. Potency, µM (doses to about 59.6 µM), usual class: inhibitors. 290,000 tested, 0.71% active; also: nearly all actives have a fitted effect of over 55% in size
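Giardia FBPA (40 nM reagent) was preincubated 10 min at RT with compound (up to 57.5 uM final), then substrate plus GAPDH/TPI/NAD/arsenate coupling system with diaphorase/resazurin was added; resorufin fluorescence (525/598 nm) was read after 20 min.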
Shiga toxin inh – Shiga toxin inhibition; Vero cells, Shiga toxin protein synthesis inhibition reporter; 290,000 tested, 9.2% active; inhibition, % at 38.7 µM; in the data active = inhibition mostly above about 28%, no sharp cut-off; inactive = mostly below about 43%
TbPYK inhibitor – inhibitors of Trypanosoma brucei pyruvate kinase; Q57TT1; TbPYK enzyme, Kinase-Glo Plus ATP luminescence, 45 min; Potency, µM (highest dose often 76.8 µM), most hits filed as inhibitors; 410,000 tested, 0.12% active; AID 624173; also: nearly all actives have a fitted effect of over 50% in size
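Readout: single end-point luminescence (Kinase-Glo Plus, 10 min). Reaction conditions were TbPYK/substrate plus 130 uM ADP, 45 min at RT, pH 7.2 TEA buffer. No-enzyme wells served as controls, and data were normalized before concentration-response fitting.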
CHX counter – affects cycloheximide protein synthesis inhibition readout, counter-screen. cell reporter, cycloheximide protein synthesis inhibition counterscreen. 300,000 tested, 12% active. AID 2314. max response, %; in the data active = max response mostly above about 13%, no sharp cut-off; inactive = mostly below about 14%; also: read at 38.3 µM for the half of the compounds with a filed dose
LmPK inhibitor – inhibitors of Leishmania mexicana pyruvate kinase; Q27686; Potency, µM (top dose mostly 57.5 µM), actives largely listed as inhibitors; 290,000 tested, 0.37% active; purified LmPK, Kinase-Glo ATP luminescence, 1 h
Target sequence (Q27686 whole entry, looked up): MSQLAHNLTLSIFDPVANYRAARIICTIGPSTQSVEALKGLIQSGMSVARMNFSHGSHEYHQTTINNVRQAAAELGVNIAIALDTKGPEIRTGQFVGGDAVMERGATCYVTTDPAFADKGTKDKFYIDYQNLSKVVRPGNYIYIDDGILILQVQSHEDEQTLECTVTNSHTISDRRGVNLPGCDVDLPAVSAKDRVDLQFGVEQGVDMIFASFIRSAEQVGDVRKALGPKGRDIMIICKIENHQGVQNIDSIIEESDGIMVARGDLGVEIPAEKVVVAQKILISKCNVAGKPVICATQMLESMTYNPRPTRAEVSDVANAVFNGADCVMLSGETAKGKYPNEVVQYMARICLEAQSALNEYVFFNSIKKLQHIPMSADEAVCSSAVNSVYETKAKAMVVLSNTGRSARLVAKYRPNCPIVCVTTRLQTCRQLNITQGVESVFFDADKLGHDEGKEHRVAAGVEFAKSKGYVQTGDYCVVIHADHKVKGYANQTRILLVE
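Purified LmPK (0.1 nM) with 0.5 mM PEP and 0.1 mM ADP in imidazole buffer pH 7.2 with MgCl2/KCl, 1 h at room temperature. ATP formed was read by luciferase luminescence and normalized to no-enzyme and uninhibited controls.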
Large screens that a line does not name were inactive; ! = not active in a repeat. Unless noted, calls follow the shape of the dose curve; as a rule, active = well fitted curve in the direction sought with a large enough effect; inconclusive = small, poorly fitted or top-dose-only effect, or another doubt; inactive = no such curve, though single readings can be large; an effect the other way counts as inactive or inconclusive.

COc1ccccc1CNc1ncncc1-c1cccc(C#N)c1	none (no result: RE007 growth inh, Shiga toxin inh, TbPYK inhibitor, CHX counter, LmPK inhibitor)
O=C(Cc1c(F)cccc1Cl)Nc1ccncc1	none
Cc1cccc(C)c1NC(=O)Cn1c(=O)cc(C)c2c(C)nn(-c3cccc(Cl)c3C)c21	none (no result: RE007 growth inh, Giardia FBPA inh, Shiga toxin inh, CHX counter, LmPK inhibitor)
COc1cc(CCC(C)=O)ccc1OC(=O)c1c(F)cccc1Cl	Shiga toxin inh 88, CHX counter 39
O=C(CCCOc1ccccc1)N1CCc2ccccc2C1	Shiga toxin inh 85.2, CHX counter 39.4
CC1CCC(NC(=O)c2cc3c(=O)n(C)c4ccccc4c3n2C)CC1 (configuration not stated)	CHX counter 18
Cc1ccccc1/C=N/NC(=O)Cn1nnc(N)n1	none
COc1ccc(NC(=O)C(C)Sc2ccccc2)cc1 (configuration not stated)	Shiga toxin inh 88.4, CHX counter 54.9
Clc1ccccc1-c1ccc2ncnc(NC3CCNCC3)c2c1	none (no result: RE007 growth inh, Shiga toxin inh, TbPYK inhibitor, CHX counter, LmPK inhibitor)
Cc1cc(NC(=O)CCN2C(=O)C3C4C=CC(C4)C3C2=O)ccc1Br (configuration not stated)	CHX counter 23
Cc1ccc2cc(CN(c3cccc(C)c3C)S(=O)(=O)c3ccccc3)c(=O)[nH]c2c1	none
Cc1ccc(S(=O)(=O)NN2C(=O)c3ccccc3NC2c2ccccc2)cc1 (configuration not stated)	Shiga toxin inh 98, CHX counter 24
Cc1cccc(NC(=O)C(c2ccccc2)N2Cc3ccccc3C2=O)c1C (configuration not stated)	none (no result: RE007 growth inh, Giardia FBPA inh, Shiga toxin inh, CHX counter, LmPK inhibitor)
O=C(Nc1nc(-c2ccc(Cl)cc2)cs1)c1cccnc1	none
CCC(=O)Nc1ccc(C(=O)n2ccc(C)n2)cc1	none
CC(=O)Nc1ccc(N=Nc2ccc(O)cc2)cc1	Shiga toxin inh active, CHX counter 35
CCOC(=O)c1ccc(NC(=O)CN2C(=O)C(C)SC(C)C2=O)cc1 (configuration not stated)	none
COc1cccc(-n2c(/C=C\c3ccc(Cl)cc3)nc3ccccc3c2=O)c1	none (no result: RE007 growth inh, Giardia FBPA inh, Shiga toxin inh, CHX counter, LmPK inhibitor)
Cc1ccc(-c2onc3ccc(C=O)cc23)cc1	RE007 growth inh inconclusive, Shiga toxin inh 99, CHX counter 59
Cc1nc2c3cccnc3nn2c(C)c1CCC(=O)NCc1ccccc1	none (no result: RE007 growth inh, Giardia FBPA inh, Shiga toxin inh, CHX counter, LmPK inhibitor)
O=C(Nc1ccc2ccccc2c1)c1ccc(Br)o1	RE007 growth inh inconclusive, Shiga toxin inh 86, CHX counter 43 (no result: Giardia FBPA inh)
COc1ccc(NC(=O)C2Cc3ccccc3CN2C(=O)c2ccccc2)cn1 (configuration not stated)	Giardia FBPA inh inconclusive
COC(=O)c1ccc(OCC(O)CNCC(c2ccc(OC)cc2)N(C)C)c(OC)c1 (configuration not stated)	Shiga toxin inh 52.3
CCC(=O)Nc1cccc(-c2nnc(-c3ccccc3)o2)c1	none (no result: Giardia FBPA inh, Shiga toxin inh, CHX counter, LmPK inhibitor)
Cc1cc(C)nc(/N=C(\N)Nc2ccc(C(C)C)cc2)n1	CHX counter 14
CCOC(=O)c1cccc(NC(=O)c2cc(-c3ccc(Cl)s3)nc3ccccc23)c1	none (no result: RE007 growth inh, Giardia FBPA inh, Shiga toxin inh, CHX counter, LmPK inhibitor)
Cc1cccc2cc(CN(Cc3nnnn3Cc3ccco3)C3CCCC3)c3nnnn3c12	Shiga toxin inh 29
Cc1ccn(CCC(=O)O)n1	none
COc1ccc(N(C)C(=O)c2cc3c(s2)-c2ccccc2S(=O)(=O)C3)cc1	none
Cc1ccc(O)c(N/C=C/C(=O)c2ccc(F)cc2)c1	Shiga toxin inh 129.4, CHX counter 42.9
C(=N\N1CCN(c2ccccn2)CC1)/c1cccc2ccccc12	Shiga toxin inh 43, CHX counter 17
Cc1nn(CC(=O)Nc2ccc(N3CCOCC3)cc2)c(C)c1Cl	CHX counter 8.8 (no result: Giardia FBPA inh)
C=CCn1c(C(O)c2ccccc2)nc2ccccc21 (configuration not stated)	CHX counter 16 (no result: Shiga toxin inh)
COc1ccc(-c2nnc(SCc3nnc(-c4ccccc4)o3)n2-c2ccccc2)cc1	none
O=C(C#Cc1ccccc1)Nc1cccc(F)c1	RE007 growth inh inconclusive, Shiga toxin inh 127.9, CHX counter 59.6
CCn1nc(C)c(CN2CCCC(CNS(=O)(=O)c3ccc(OC)cc3)C2)c1C (configuration not stated)	none (no result: Giardia FBPA inh)
N#C/C(=C\c1ccc(N2CCCCC2)o1)C(=O)Nc1cccc(Br)c1	Shiga toxin inh 106, CHX counter 58
O=C(Nc1ccc(F)cc1)OCCN1CCN(Cc2ccccc2)CCC1=O	CHX counter 11!
Cc1ccc(NC(=O)c2c(O)c3ccccc3n(C)c2=O)nc1	none
Cc1nnc(SCC(=O)NC(=O)Nc2ccc3c(c2)OCCO3)s1	Shiga toxin inh 44.7, CHX counter 30.4
O=C(OCc1cc(=O)n2nc(C3CC3)sc2n1)c1ccc(NC(=O)c2ccccc2Cl)cc1	none (no result: RE007 growth inh, Giardia FBPA inh, Shiga toxin inh, CHX counter, LmPK inhibitor)
CCCOc1ccccc1Cn1c(=O)sc2ccccc21	none (no result: RE007 growth inh, Giardia FBPA inh, Shiga toxin inh, CHX counter, LmPK inhibitor)
Oc1ccccc1-c1nnc(-c2ccc(C(F)(F)F)cc2)o1	CHX counter 34.8
O=C(Nc1nc2ccccc2s1)Nc1ccc(F)cc1F	Shiga toxin inh 72, CHX counter 53
Fc1ccc(NC(=S)Nc2cc(-c3ccccc3)[nH]n2)cc1Cl	RE007 growth inh inconclusive
CC(C)(C)c1csc(NC(=O)CCc2ccccc2)n1	RE007 growth inh inconclusive, CHX counter 25 (no result: Shiga toxin inh)
O=C(CN1C(=O)CC(c2ccccc2)Sc2ccccc21)NCC1CCCO1 (configuration not stated)	none
Cc1cc(C)c(C)c(S(=O)(=O)NCc2ccc(C(=O)N3CCCCC3)cc2)c1C	CHX counter 22
Cc1cc(NC(=O)c2cnn3cccnc23)no1	Shiga toxin inh 141, CHX counter 54
COC(=O)c1cccc(-n2nnnc2SCC(=O)Nc2nc3c(s2)CCCC3)c1	none
Cn1nccc1C(=O)Nc1sc2c(c1C(N)=O)CCCC2	Shiga toxin inh 58, CHX counter 31
Cc1cccc(CC(=O)Nc2ccc(C(=O)N3CCCCC3)cc2)c1	CHX counter 14
